# PAFAH1B2 inh: inhibitors of human PAFAH1B2. recombinant PAFAH1B2, FP-rhodamine activity probe, fluorescence polarization. inhibition, % at 3.39 µM. hit rate 1.2% among 340,000. AID 492953;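 active = inhibition above the mean of all tested compounds plus 3 SD, cut at about 24% in these data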;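 note: 0% = enzyme with DMSO and 100% = wells lacking PAFAH1B2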
# pPAFAH inh: pPAFAH (human) enzyme inhibition; AID 463082; Q13093; recombinant pPAFAH, FP-rhodamine probe fluorescence polarization; inhibition, % at 3.39 µM; hit rate 1.5% among 330,000;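 active = inhibition above the mean inhibition across the screen plus 3 SD, cut at about 25% in these data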;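 note: inhibitors block binding of the rhodamine activity-based probe so polarization drops; 0% = enzyme with DMSO and 100% = wells lacking pPAFAH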
# Target sequence (Q13093 whole entry, looked up): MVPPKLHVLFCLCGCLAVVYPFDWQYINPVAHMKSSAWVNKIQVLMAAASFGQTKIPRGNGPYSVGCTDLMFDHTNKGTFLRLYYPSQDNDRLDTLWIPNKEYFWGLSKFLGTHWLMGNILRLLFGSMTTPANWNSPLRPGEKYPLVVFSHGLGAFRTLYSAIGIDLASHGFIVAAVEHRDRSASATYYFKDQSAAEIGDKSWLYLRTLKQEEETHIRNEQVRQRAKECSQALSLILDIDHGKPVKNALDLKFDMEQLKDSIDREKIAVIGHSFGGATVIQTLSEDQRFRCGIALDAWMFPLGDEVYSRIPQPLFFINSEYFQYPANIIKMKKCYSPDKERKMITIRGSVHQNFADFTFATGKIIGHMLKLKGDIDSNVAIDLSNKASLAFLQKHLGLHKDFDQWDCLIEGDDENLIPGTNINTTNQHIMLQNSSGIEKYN
# Fam108B inh: Fam108B inhibition, counter-screen for RBBP9 inhibitors. inhibition, % at 9.51 µM. recombinant Fam108B, FP-Rh probe fluorescence polarization. hit rate 0.33% among 300,000;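 active = inhibition above the screen mean inhibition plus 3 SD, computed separately per campaign, cut at about 18% in these data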;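 note: inhibitors lower polarization as less probe binds the enzyme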
# PAFAH1B3 FP inh: blocks human PAF acetylhydrolase 1B catalytic subunit 3 | AID 492972 | hit rate 0.28% among 340,000 | recombinant PAFAH1B3, FP-rhodamine probe, fluorescence polarization | Q15102 | inhibition, % at 3.39 µM;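 active = inhibition above the screen-wide average of all tested compounds plus 3 SD, cut at about 25% in these data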;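 note: 0% = enzyme with DMSO only and 100% = wells lacking PAFAH1B3 protein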
# PAFAH2 inh: inhibitors of human PAFAH2 | Q99487 | recombinant PAFAH2, FP-rhodamine activity probe, fluorescence polarization | inhibition, % at 3.39 µM | hit rate 0.99% among 340,000 | AID 492956;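 active = inhibition above the mean over all tested compounds plus 3 SD, cut at about 30% in these data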;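 note: inhibitors block probe labeling of enzyme so polarization drops; 0% = enzyme with DMSO and 100% = wells lacking PAFAH2 protein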
# PME-1 inh: PME-1 (human) inhibition; Q9Y570; AID 2130; inhibition, % at 5.9 µM; recombinant PME-1, FP-Rh probe fluorescence polarization; hit rate 0.53% among 320,000;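 active = inhibition above the campaign mean of all compounds plus 3 SD, cut at about 26% in these data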;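 note: competitive labeling of PME-1 active site by serine hydrolase directed probe; 0% = PME-1 with DMSO and 100% = wells lacking PME-1 enzyme; inhibitors block probe labeling so polarization falls and inhibition rises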
# PAFAH2 FP conf: PAFAH2 (human) inhibition, confirmed; shares compounds with PAFAH2 inh; AID 493030; inhibition, % at 3.39 µM; recombinant PAFAH2, FP-rhodamine activity probe, fluorescence polarization; hit rate 65% among 2,300;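 active = mean inhibition over three repeats above a set limit taken from the earlier primary screen, cut at about 30% in these data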;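 note: inhibitor blocks binding of rhodamine activity probe so polarization falls; 0% = enzyme with DMSO and 100% = wells lacking PAFAH2 protein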
# Starred values were filed as active, the others as inactive; / = not tested or not shown. Hits are enriched below; roughly 2.8% of the tested compounds scored in any of these assays.
SMILES,PAFAH1B2 inh,pPAFAH inh,Fam108B inh,PAFAH1B3 FP inh,PAFAH2 inh,PME-1 inh,PAFAH2 FP conf
COc1cc(NC(=O)C2=COCCO2)c(OC)cc1Cl,1,-6,-3,8,-1,-4,/
O=C(COC(=O)C12CC3CC(CC(O)(C3)C1)C2)Nc1ccc(Br)cc1F,0,1,/,4,30*,-5,13
O=C(Nc1ccccc1)c1ccccc1NS(=O)(=O)c1ccc(Cl)s1,20,7,4,3,71*,6,75*
COc1ccccc1NC1=NCC(=O)N1Cc1ccccc1,1,-1,-4,1,-8,-12,/
CC(C)=CC(=O)OCC(=O)Nc1ccccc1Cl,6,8,-1,5,51*,2,40*
N#CC1=C(SCC(=O)Nc2cccc3cccnc23)NC(=O)C(C#N)C12CCCCC2 (centres undefined),11,9,4,9,38*,7,27
O=C(COC(=O)/C=C/c1ccc2c(c1)OCO2)NCc1ccccc1,2,-4,/,6,55*,6,42*
S=C(c1cccs1)N1CCN(c2ccccc2)CC1,1,/,/,0,-1,/,/
Cc1ccc(C(=O)COC(=O)c2cccs2)cc1,2,2,2,9,30*,2,21
N/C(=N\OC(=O)CCCOc1ccccc1)c1ccncc1,14,-1,-1,0,2,0,/
Cc1ccc(NC(=O)COC(=O)c2cccnc2Cl)cc1S(=O)(=O)N1CCCCC1,5,4,1,16,53*,11,34*
O=C(c1sc2ccccc2c1Cl)N1CCN(c2ccc(F)cc2)CC1,6,5,2,-7,8,7,/
Cc1cc(C)n(-c2ccc(C(=O)OCc3ccccc3)cc2)n1,1,12,0,-7,-4,9,/
COc1cc(/C=N/NC(=O)c2ccc(-c3ccccc3)cc2)cc(OC)c1OC,7,8,6,2,-8,3,/
Cc1ccc(-c2csc(/C(C#N)=C(\O)CCl)n2)cc1,-4,/,/,0,33*,/,31*
COc1ccc(/C=C/C(=O)OCC(=O)NCc2ccco2)c(OC)c1,1,13,3,-1,74*,2,69*
Cc1ccc2c(C(=O)CNc3nncs3)c(C)[nH]c2c1,0,0,4,-2,7,6,/
O=Cc1ccc(OC(=O)CCCCC(=O)Oc2ccc(C=O)cc2)cc1,4,-2,-4,0,34*,3,2
COc1ccc(NC(=O)COC(=O)CO/N=C(\C)c2ccc3c(c2)OCO3)cc1S(N)(=O)=O,2,6,/,6,4,1,/
CCOC(=O)C1(Cc2cccc(F)c2)CCN(C(=O)Cn2cnnn2)CC1,3,-3,-1,0,-1,-4,/
COC(=O)C(C)Sc1nc2ccsc2c(=O)n1Cc1ccccc1 (centres undefined),2,2,1,0,35*,-5,24
CC(=O)Oc1ccc2c(=O)oc(-c3ccccc3)nc2c1,-2,1,9,9,41*,-1,40*
CCOc1ccc(S(=O)(=O)N2CCC(C(=O)NCCc3ccc(S(N)(=O)=O)cc3)CC2)cc1,0,2,-3,10,3,4,/
O=C1NN(c2ccccc2)C(=O)/C1=C/c1ccc(-c2ccc(Cl)c(C(=O)O)c2)o1,7,/,/,23,17,/,/
COc1cccc(CN2CCNC(=O)C2CC(=O)NC2CCCC2)c1OC (centres undefined),-2,-4,-1,4,-4,9,/
SMILES,PAFAH1B2 inh,pPAFAH inh,Fam108B inh,PAFAH1B3 FP inh,PAFAH2 inh,PME-1 inh,PAFAH2 FP conf
COc1cccc(/C=C/C(=O)OCC(=O)Nc2cc(C(F)(F)F)ccc2Cl)c1,-3,2,-6,2,33*,-2,24
COc1ccc(Br)c(C(=O)OCC(=O)N2CCc3ccccc32)c1,2,2,/,-5,18,/,/
CN(C)S(=O)(=O)c1cccc(NC(=O)COC(=O)CCOc2ccccc2)c1,-3,13,0,2,-2,2,/
Cc1cccc(C)c1NC(=O)COC(=O)c1ccc2[nH]c3c(c2c1)CCCC3,-2,12,-5,3,70*,-3,62*
O=C(CCN1C(=O)/C(=C/c2ccc(F)cc2)SC1=S)Nc1cc([N+](=O)[O-])ccc1O,6,5,11,8,65*,3,69*
COc1ccc(CNC(=O)C2=CC(c3ccc(C)cc3)=NS(=O)(=O)N2C)cc1,2,4,-6,6,5,-3,/
Cn1c(=O)oc2cc(S(=O)(=O)NCCCN3CCCC3=O)ccc21,5,1,-1,-5,3,-2,/
O=C(Nc1ccccc1C(F)(F)F)C1CCN(C(=O)c2cccs2)CC1,4,0,0,5,9,-2,/
O=C(c1ccc(Oc2ccc(C(F)(F)F)cc2[N+](=O)[O-])cc1)N1CCOCC1,-5,2,1,5,34*,3,27
O=C(COC(=O)c1ccc(NC(=O)C2CC=CCC2C(=O)O)cc1)c1ccccc1 (centres undefined),8,-1,3,7,31*,-1,31*
c1ccc(C2[C@H]3CN(CC4CCCCC4)[C@H](c4ccccc4)C34CC2(c2cccnc2)C4)cc1 (some centres undefined),2,4,1,17,56*,4,-2
CCOc1cc(C(=O)OCC(=O)Nc2cc(C)on2)ccc1OCC(C)C,0,0,-1,7,33*,3,29
O=C(COC(=O)C12CC3CC(CC(C3)C1)C2)Nc1ccccc1F,11,11,2,12,40*,-2,29
O=C(COC(=O)/C=C/c1ccc(OC(F)F)cc1)NCc1cccs1,3,8,-2,5,46*,1,41*
COc1ccc(N(Cc2cc(=O)[nH]c3ccccc23)C(=O)CCl)cc1,2,1,-3,2,-3,-1,/
Cc1ccccc1OC(C)C(=O)Nc1ccc2c(c1)OCCO2 (centres undefined),-5,3,1,6,1,-3,/
COc1cccc(C(=O)OCC(=O)N2CCc3ccccc32)c1OC,2,/,/,5,43*,/,43*
CC(=O)Oc1ccc2nc(-c3ccc(Br)o3)oc(=O)c2c1,7,6,1,-1,46*,-8,45*
O=C(COC(=O)c1ccc(O)cc1)Nc1ccccc1-c1ccccc1,7,6,-4,9,46*,-12,39*
Cc1ccccc1OCc1nnc(SCC(=O)Nc2ccc3nc(SCC(=O)Nc4ccccc4)sc3c2)n1C,-16,-18,-39,-42,-36,-61,/
C[C@H](CO)N1C[C@H](C)[C@@H](CN(C)S(C)(=O)=O)Oc2c(NC(=O)c3ccncc3)cccc2C1=O,-2,4,/,6,3,/,/
